Experimental data reported in PubChem BioAssay AID588674 (Broad Institute, 2011).
In all, about 360,000 compounds went through this assay and about 1,800 (0.5%) were called active.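 Rule for the calls: active = mean inhibition of at least 75% with every replicate also reaching 75%; inconclusive = mean inhibition at least 75% but some replicate below; inactive = mean inhibition below 75%.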 Only a selection was taken, and actives are over-represented in it overall.

Assay: Shn3 3'UTR reporter decrease in osteoblasts – cell-based, Clone20 osteoblasts, firefly luciferase, set 2, Schnurri-3 inhibitor project, primary screen (AID 588674);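 note: 0% = median of neutral control wells and 100% = pilot-screen positive control compound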
Conditions: Clone20 osteoblast Shn3 3'UTR firefly luciferase, 24 h; at 12.5 µM; stronger effect = higher value

Question: For `CCOc1ccc(NC(=S)N2CCCCCC2)cc1`, which inhibition is on record?
Answer: -24.3% (inactive)

Question: For `CN(CC(=O)Nc1cccc(F)c1)C(=O)C1=COCCO1`, which inhibition is on record?
Answer: -7.61% (inactive)

Question: With `O=c1c2ccccc2nc2n1C(CSCc1ccccc1)CS2` (configuration not stated) as the compound, how does the inhibition read?
Answer: 76.2% (inactive)

Question: Which inhibition does the source give for `O=C(CCS(=O)(=O)c1ccccc1)Nc1nc2c(s1)CCCC2` here?
Answer: 84.1% (active)

Question: For `COc1ccccc1/C=C/C=N/n1c(-c2ccc(Cl)cc2Cl)n[nH]c1=S`, which inhibition is on record?
Answer: -1.5% (inactive)

Question: For `Cc1ccc(-c2nn(-c3ccc(F)cc3)cc2C(=O)NCC(c2cccs2)N2CCOCC2)cc1` (configuration not stated), which inhibition is on record?
Answer: 13.6% (inactive)

Question: With `CC(C)(CNC(=O)c1ccc(Cl)c(S(=O)(=O)N2CCc3ccccc3C2)c1)N1CCOCC1` as the compound, how does the inhibition read?
Answer: 82.5% (active)

Question: For `O=S(=O)(Nc1ccc(Oc2ncccn2)c(Cl)c1)c1ccc(F)cc1`, which inhibition is on record?
Answer: -28.6% (inactive)

Question: With `COc1cc(NC(=S)N2CCCC(C)C2)cc(OC)c1OC` (configuration not stated) as the compound, how does the inhibition read?
Answer: -25.8% (inactive)

Question: Which inhibition does the source give for `Cc1ccc(-n2c(SCC(=O)N/N=C/C=C/c3ccccc3[N+](=O)[O-])nc3ccccc3c2=O)cc1` here?
Answer: 1.32% (inactive)

Question: For `CCCN(CC(=O)Nc1ccccc1OC)C(=O)CCC(=O)c1ccc(F)cc1`, which inhibition is on record?
Answer: 8.98% (inactive)

Question: For `O=C(Nc1ccccc1Cl)/C(Cl)=C(\Cl)S(=O)c1ccccc1` (configuration not stated), which inhibition is on record?
Answer: 97.6% (active)

Question: Which inhibition does the source give for `CC(=O)Nc1ccc(NC(=O)CC2CCCC2)cc1` here?
Answer: -25.4% (inactive)

Question: For `CC1CN(c2nc(-c3ccccc3)nnc2-c2ccccc2)CC(C)O1` (configuration not stated), which inhibition is on record?
Answer: 21% (inactive)

Question: With `C/C(=N/NC(=O)c1ccn(C)n1)c1ccncc1` as the compound, how does the inhibition read?
Answer: -3.15% (inactive)

Question: For `Cc1ccc(S(=O)(=O)/N=C(/NC(=S)Nc2c(C)n(C)n(-c3ccccc3)c2=O)c2ccccc2)cc1`, which inhibition is on record?
Answer: -6.62% (inactive)

Question: With `Cc1nnc(N/N=C/c2ccccn2)[nH]c1=O` as the compound, how does the inhibition read?
Answer: 90.6% (active)

Question: Which inhibition does the source give for `O=C(NCc1cccs1)c1ccc2c(c1)ncn2C1CCCC1` here?
Answer: -25.6% (inactive)

Question: With `O=c1[nH]c2cccnc2n(CCNc2ncc(C(F)(F)F)cc2Cl)c1=O` as the compound, how does the inhibition read?
Answer: 2.77% (inactive)

Question: Which inhibition does the source give for `O=C(NCCCN1CCCCC1)C1CCCN(c2ncnc3c2nc2n3CCCCC2)C1` (configuration not stated) here?
Answer: 2.4% (inactive)

Question: Which inhibition does the source give for `COc1ccc2c(c1)c(=Cc1ccc(N(C)C)cc1)c1cc(-c3ccccc3)[n+](C)n12` here?
Answer: 92.6% (active)

Question: For `O=C(C=CC(=O)Nc1ccc(F)cc1F)Nc1ccc(F)cc1F`, which inhibition is on record?
Answer: 12.7% (inactive)

Question: With `COc1ccc(-c2cc(C(F)(F)F)n3nc(C(=O)N4CCOCC4)c(Cl)c3n2)cc1` as the compound, how does the inhibition read?
Answer: 6.42% (inactive)

Question: For `O=C(c1ccc(CS(=O)Cc2ccccc2Cl)o1)N1CCN(c2ccccc2)CC1` (configuration not stated), which inhibition is on record?
Answer: -5.18% (inactive)

Question: For `Cc1csc(NC(=O)CSc2nc(=O)cc(N)n2-c2ccc(F)cc2)n1`, which inhibition is on record?
Answer: -11% (inactive)

Question: For `Nc1nonc1-n1nnc(C(=O)N/N=C/c2cc(Br)ccc2O)c1CSC1=NCCS1`, which inhibition is on record?
Answer: 94% (active)

Question: For `Cc1cccc(C(=O)Nc2nnc(S(=O)(=O)N3CCCCCC3)s2)c1`, which inhibition is on record?
Answer: -6.34% (inactive)

Question: Which inhibition does the source give for `CCOC(=O)C(=Cc1ccccc1)C(=O)c1ccccc1` here?
Answer: 40.1% (inactive)

Question: With `Cc1cc(=O)[nH]c(N/N=C/c2c(C)nn(-c3ccccc3Cl)c2Cl)n1` as the compound, how does the inhibition read?
Answer: 14.6% (inactive)

Question: For `COc1cc(SC)ccc1C(=O)NNC(=O)C1COc2ccccc2O1` (configuration not stated), which inhibition is on record?
Answer: 4.8% (inactive)

Question: With `CCOc1ccc(-n2c(O)c(/C=N/Nc3nc(C)cc(C)n3)c3ccccc3c2=O)cc1` as the compound, how does the inhibition read?
Answer: 90.6% (active)

Question: Which inhibition does the source give for `COc1ccc(CCNC(=O)C(=O)NCC2CCNCC2)cc1OC` here?
Answer: -3.81% (inactive)

Question: For `CC(=O)Nc1cc(-c2cccc(CO)c2)cn2c(-c3cccc(C(F)(F)F)c3)cnc12`, which inhibition is on record?
Answer: 10.6% (inactive)

Question: With `CC1(C)C2CCC1(C)C(OC(=O)c1ccc(O)cc1)C2` (configuration not stated) as the compound, how does the inhibition read?
Answer: 21.8% (inactive)

Question: For `Cc1cc(=O)oc2c3c(cc(OCC(=O)NCC(O)c4ccccc4)c12)OC(C)(C)CC3` (configuration not stated), which inhibition is on record?
Answer: 0.998% (inactive)

Question: For `CCCOC(=O)c1[nH]c2c(c1C)C(=O)CC(c1cc(OC)c(OC)c(OC)c1)C2` (configuration not stated), which inhibition is on record?
Answer: 83.2% (active)

Question: For `Cn1c(CCNS(=O)(=O)c2ccc(F)cc2)nnc1SCc1cccnc1`, which inhibition is on record?
Answer: -8.53% (inactive)

Question: Which inhibition does the source give for `O=C(NCCc1ccccc1)c1cccc(NC(=O)c2ccccc2)c1` here?
Answer: -14.5% (inactive)

Question: With `O=C(O)CSc1nccn1-c1cccc(Cl)c1` as the compound, how does the inhibition read?
Answer: -5.11% (inactive)

Question: With `COC(=O)C1CCN(C(=O)NC2CC(=O)N(c3ccc4c(c3)OCCO4)C2)CC1` (configuration not stated) as the compound, how does the inhibition read?
Answer: -6.55% (inactive)

Question: Which inhibition does the source give for `Cc1cc2cc3n(c2nn1)N=C(Cl)CC3` here?
Answer: 15.8% (inactive)

Question: For `C/C(=N\NC(=O)c1ccccc1F)c1ccccn1`, which inhibition is on record?
Answer: 94.8% (active)

Question: For `Cc1ccc(-n2c(=O)c(C#N)cc3c(=O)n4ccccc4nc32)cc1C`, which inhibition is on record?
Answer: 6.55% (inactive)

Question: Which inhibition does the source give for `O=C(Nc1cc2c3c(c1)C1CCCC1CN3CC1CCCC21)c1ccc([N+](=O)[O-])cc1` (configuration not stated) here?
Answer: 88.9% (active)

Question: For `COC(=O)CN1C(=O)C(C)(C)Oc2ccc(C(=O)Nc3cccc(OC)c3)cc21`, which inhibition is on record?
Answer: 3.92% (inactive)

Question: For `Cc1noc(C)c1S(=O)(=O)N(C)C[C@H]1Oc2c(NC(=O)Nc3ccc4c(c3)OCO4)cccc2C(=O)N([C@H](C)CO)C[C@@H]1C`, which inhibition is on record?
Answer: 17.8% (inactive)

Question: With `CN1OC[C@@H]2CN(C(=O)c3cccc4ccccc34)[C@H](c3ccc(N4CCCCC4)cc3)C[C@@H]21` as the compound, how does the inhibition read?
Answer: -9.07% (inactive)

Question: With `CCOc1ccc(-n2c(SCC(=O)Nc3cc(C(=O)O)ccc3Cl)nc3ccccc3c2=O)cc1` as the compound, how does the inhibition read?
Answer: -1.51% (inactive)

Question: For `CCOc1cc(/C=N/Nc2cc(C)nc3ccc(C)cc23)ccc1O`, which inhibition is on record?
Answer: -7.54% (inactive)

Question: With `Cc1sc2ncnc(SCC(=O)NC3CCS(=O)(=O)C3)c2c1C` (configuration not stated) as the compound, how does the inhibition read?
Answer: -6.98% (inactive)

Question: For `CC1(C)OC(=O)N2CCc3ccccc3C21C` (configuration not stated), which inhibition is on record?
Answer: -7.85% (inactive)

Question: With `Nc1nonc1-n1nnc(C(=O)N/N=C\c2ccncc2)c1CN1CCCCC1` as the compound, how does the inhibition read?
Answer: 10.4% (inactive)

Question: For `Cn1nccc1C(=O)NC1CCCc2c1cnn2-c1ccc(F)cc1F` (configuration not stated), which inhibition is on record?
Answer: 77.1% (inactive)

Question: With `NC(=O)C1CCN(Cc2nc3c(Br)cc(Br)cc3c(=O)[nH]2)CC1` as the compound, how does the inhibition read?
Answer: 9.29% (inactive)

Question: With `COCc1c(C(=O)N/N=C\c2cccnc2)nnn1-c1nonc1N` as the compound, how does the inhibition read?
Answer: 9.7% (inactive)

Question: With `Cn1cccc1Cc1nnc(SCC(=O)NCCc2ccccc2)n1-c1ccc(F)cc1` as the compound, how does the inhibition read?
Answer: 87.9% (active)

Question: Which inhibition does the source give for `Cc1c(Cl)c([N+](=O)[O-])nn1Cc1ccc(C(=O)N/N=C\c2cc(Cl)ccc2O)o1` here?
Answer: 92.8% (active)
